Results as given in PubChem BioAssay AID1619 (SRMLSC, 2009).
About 830 (0.38%) of roughly 220,000 compounds were called active.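 The calls were made as follows: active = compound inhibiting the enzyme by more than half at any dose during confirmatory dose-response retesting; inconclusive = strong single-dose inhibitors picked by rank but not retested; inactive = the rest.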 Only a sample is shown. Entries with a potency or affinity are not part of this list.

target: Leucine aminopeptidase (Plasmodium falciparum (isolate 3D7)) (UniProt Q8IL11); test: P. falciparum M17LAP inhibitors, primary screen, biochemical, fluorogenic H-Leu-NHMec substrate, 1536-well (AID 1619); conditions: recombinant M17LAP, H-Leu-NHMec fluorogenic kinetic assay; at 30 µM; active compounds read high;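 also: plate controls were full reaction with DMSO carrier for no effect and no enzyme background for full effect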
Sequence (Q8IL11 whole entry, looked up): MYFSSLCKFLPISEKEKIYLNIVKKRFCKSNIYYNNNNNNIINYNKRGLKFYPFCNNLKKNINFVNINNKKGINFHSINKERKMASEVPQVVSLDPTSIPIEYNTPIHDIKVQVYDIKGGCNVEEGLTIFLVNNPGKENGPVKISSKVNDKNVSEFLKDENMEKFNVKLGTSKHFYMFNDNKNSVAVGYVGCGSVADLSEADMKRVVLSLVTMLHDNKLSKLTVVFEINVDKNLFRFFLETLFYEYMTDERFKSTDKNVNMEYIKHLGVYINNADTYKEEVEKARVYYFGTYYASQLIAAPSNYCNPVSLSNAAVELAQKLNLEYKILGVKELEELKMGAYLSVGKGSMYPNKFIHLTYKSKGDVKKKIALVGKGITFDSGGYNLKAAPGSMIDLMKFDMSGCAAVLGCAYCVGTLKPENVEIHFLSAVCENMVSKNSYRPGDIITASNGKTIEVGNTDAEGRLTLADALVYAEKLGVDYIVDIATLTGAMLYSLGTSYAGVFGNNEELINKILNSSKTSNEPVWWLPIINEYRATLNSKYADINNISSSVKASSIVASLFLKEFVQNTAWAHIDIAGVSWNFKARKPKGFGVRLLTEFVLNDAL

inhibition, inactive:
C/C(=N\NC(=O)c1cccc(S(=O)(=O)N2CCCC2)c1)c1cccs1 0.78%
O=C(CN1CCN(c2ncc(C(F)(F)F)cc2Cl)CC1)NC(=O)NCc1ccccc1 -3.07%
Cn1c2c(c(=O)n3ncnc13)CCCC2 -2.57%
Cc1ccc(OCCCC(=O)Nc2ccc(Br)cc2)cc1 -1.62%
Cc1ccc(NC(=O)COC(=O)c2cccnc2)cc1 25.2%
CCn1c(CCNC(=O)c2ccc(OC)cc2)nnc1SCC(=O)Nc1ccccc1F 1.93%
CCOc1ccc(NC(=O)CSc2nnc(CCNC(=O)c3ccc(OC)cc3)n2C)cc1 23.6%
O=C(COC(=O)c1cccnc1)Nc1ccccc1 2.57%
O=C(O)CCC(=O)Nc1ccc(OCC(=O)O)cc1 -3.01%
O=C(O)Cn1nnnc1SCC(=O)Nc1ccccc1F 18.7%
CCn1nnnc1SCC(=O)Nc1ccc(OC)cc1 3.82%
Cc1ccccc1NC(=O)NCc1ccc2c(c1)OCO2 5.21%
O=C(c1cnsn1)N1CCN(c2ccccn2)CC1 -4.02%
Cc1nc(C(=O)O)nn1-c1ccc([N+](=O)[O-])cc1 0.22%
COc1cccc([C@@H]2Oc3ccc(OC)cc3C(=O)[C@H]2OC(=O)N[C@H](C)C2CCCCC2)c1 -23.2%
O=[N+]([O-])c1ccc2c(c1)/C(=N\O)c1ccccc1-2 2.49%
CN1CCN(c2ccc(C(CC(N)=O)NC(=O)Cc3ccc(Br)cc3)cc2[N+](=O)[O-])CC1 (stereo unspecified) 5.26%
O=C(N/N=C\c1ccc2c(c1)OCO2)c1ccco1 26.4%
CCOc1ccc(OCC)c(NC(=O)CSCC(=O)O)c1 2.8%
Nn1cnnc1SCC(=O)Nc1ccc(C2CCCCC2)cc1 -2.76%
CCCCOc1ccc(CC(=O)NCC(=O)O)cc1 4.31%
O=C(CSCCO)Nc1ccc(C2CCCCC2)cc1 6.11%
CCn1nnnc1SCC(=O)Nc1ccc(OCc2ccccc2)cc1 4.99%
CCOc1ccc(NC(=O)CCC(=O)O)cc1 18%
CCCCOc1ccc(C(=O)O)cc1 23.4%
CCCc1nnc(SCC(=O)Nc2ccc(OCC)cc2)n1N 30.4%
O=C(Nc1nc2ccsc2c(=O)s1)c1ccco1 2.03%
COc1cc(/C=N/NC(=O)c2ccccc2Cl)ccc1Oc1ccc([N+](=O)[O-])cn1 3.71%
COC(=O)c1ccccc1NC(=O)c1ccccc1N(C)S(=O)(=O)c1ccccc1 -2.99%
CCN(C(=O)CCc1nc(-c2ccc(OC)cc2)no1)c1cc(OC)ccc1OC -5.65%
Cc1ccc(S(=O)(=O)N(C)CC(=O)OCC(=O)NC(c2ccccc2)c2ccccc2)cc1 11.4%
Cc1ccc(-c2ccc(/C=N/NC(=O)c3ccccc3O)o2)cc1 3.44%
COc1ccc(C(=O)Nc2nc3cc4c(cc3s2)OCCO4)c(OC)c1 -6.2%
Cc1ccc(NC(=O)NCc2ccccn2)cc1 5.76%
COc1ccc(C(=O)NC(=S)NNC(=O)Cc2cccs2)cc1 41.2%
O=C(CCc1ccccc1)NNC(=S)NC(=O)c1ccc(Cl)cc1 92.7%
CC(=O)NC(=S)NNC(=O)CCc1ccccc1 21.3%
CC(C)(C)c1cc(CCC(=O)NN)cc(C(C)(C)C)c1O -14%
CC(C)(C)c1cc(CCC(=O)NNC(=O)c2ccco2)cc(C(C)(C)C)c1O -5.01%
COc1ccc(C(=O)NC(=S)NNC(=O)COc2ccccc2)cc1 1.34%
Cc1ccc(C(=O)NNC(=S)NC(=O)COc2ccccc2)cc1 16.5%
O=C(Cc1cccs1)NNC(=S)NC(=O)c1ccc(F)c(F)c1 7.14%
CCOC(=O)N1CCC(N2C(=O)c3ccccc3C2Nc2ccc(S(=O)(=O)N3CCOCC3)cc2)CC1 (stereo unspecified) 2.69%
Cc1cccc(NC(=O)CCCn2cc([N+](=O)[O-])cn2)n1 -2.41%
COc1ccc(OC)c(NC(=O)CSCC(=O)O)c1 6.02%
Cc1cc(C(=O)CCC(=O)N2CCN(S(=O)(=O)c3cccs3)CC2)c(C)s1 0.37%
CN1C[C@@H]2C[C@@H](c3cccn3-c3nccs3)N3CCC[C@@]23C1=O -0.22%
Cc1ccc(NC(=O)CN2CCCCCC2)cc1Br 9.91%
Cc1cc(C(=O)COc2ccccc2[N+](=O)[O-])c(C)n1-c1cccc(S(=O)(=O)N2CCOCC2)c1 2.08%
Cc1cc(C(=O)CCl)c(C)n1-c1cccc(S(=O)(=O)N2CCOCC2)c1 1.27%
CCSC1=C(C#N)C(c2ccccc2Cl)C(C(=O)c2cccs2)C(O)(C(F)(F)F)N1 (stereo unspecified) -2.94%
CC(Sc1ccc2c(c1)OCCO2)C(=O)Nc1ccc2c(c1)OCO2 (stereo unspecified) 31.4%
CC(Sc1ccc2c(c1)OCCO2)C(=O)Nc1ccc(N2CCOCC2)cc1 (stereo unspecified) -0.69%
O=C(CSc1ccc2c(c1)OCCO2)Nc1ncc(Cl)cc1Cl 33.8%
CCCNC(=O)NC(=O)CSc1ccc2c(c1)OCCO2 -3.31%
CCOc1cc(S(=O)(=O)Nc2ccccc2CC)ccc1Cl 8.77%
Nc1nnc(SCC(=O)NN2C(=O)NC3(CCCCC3)C2=O)s1 28%
Cc1nnc(SCC(=O)NN2C(=O)NC3(CCCCC3)C2=O)s1 0.53%
O=C(CSc1nnc(NC2CCCCC2)s1)NCc1ccco1 1.38%
O=C(CSc1nnc(NC2CCCCC2)s1)NC1CCS(=O)(=O)C1 (stereo unspecified) 11.6%
Cn1nc(C(=O)NNc2c(F)c(F)cc(F)c2F)c2ccccc2c1=O 10.2%
Cc1ccccc1Nc1nc(N)nc(CSc2nnnn2-c2ccccc2)n1 2.91%
CCCCn1nc(C(=O)Nc2cc(S(=O)(=O)N(C)C)ccc2C)c2ccccc2c1=O 0.9%
CCCN(c1ccc(C(=O)OC)cc1)S(=O)(=O)c1ccccc1 -1.32%
Cc1cccc(C)c1NC(=O)CSc1nnc(NC(=O)CN2CCOCC2)s1 24.1%
O=C(CSc1nnc(NC(=O)CN2CCOCC2)s1)Nc1ccccc1 27.4%
Cc1cccc(NC(=O)CSc2nnc(NC(=O)CN3CCCCC3)s2)c1 52.7%
Cc1cccc(Nc2nnc(SCC(=O)Nc3cccc(S(=O)(=O)N4CCCCC4)c3)s2)c1 33.5%
CC(=O)c1ccc(NC(=O)CSc2nnc(NC(=O)CN3CCOCC3)s2)cc1 28.4%
CCc1ccc(Nc2nnc(SCC(=O)Nc3ccc(C(=O)O)cc3)s2)cc1 33%
O=C(NCCN1CCN(c2ccccc2)CC1)c1ccc(NC(=O)C2CCCO2)cc1 (stereo unspecified) -5.43%
CC1=CC(C2CC(=O)N(c3ccccc3C)C2=O)CC2C(=O)N(c3ccccc3C)C(=O)C12 (stereo unspecified) 3.8%
CC1=C(C(=O)OCC2CCCO2)C(c2ccncc2)C2=C(CC(C)(C)CC2=O)N1 (stereo unspecified) -16.9%
O=[N+]([O-])c1ccc2c(c1)C=C1CCCCC1(N1CCCCC1)O2 (stereo unspecified) 9.55%
COc1ccc(/C=C2\SC(=O)N(CCn3cnnn3)C2=O)cc1 -2.01%
O=C(CN1CCN(Cc2ccc(F)cc2Cl)C1=O)NCCc1ccccc1 8.72%
CC1CCCN(c2nc(NCc3ccco3)nc(N)c2[N+](=O)[O-])C1 (stereo unspecified) -3.16%
CCCC(=O)Nc1nnc(-c2ccco2)s1 -4.22%
O=C(CCc1nc2ccccc2[nH]c1=O)OCC(=O)c1cccc2ccccc12 -3.73%
CCCc1[nH]nc2c1C(/C(C)=C/c1ccccc1)C(C#N)=C(N)O2 (stereo unspecified) 6.81%
C/C(=C\c1ccco1)C1C(C#N)=C(N)OC2=C1C(=O)CC(C)(C)C2 (stereo unspecified) 5.9%
Cc1ccc(SCc2[nH]nc3c2C(c2ccco2)C(C#N)=C(N)O3)cc1 (stereo unspecified) 44.8%
Cc1[nH]nc2c1C(c1ccco1)C(C#N)=C(N)O2 (stereo unspecified) 6.22%
COc1cc(C(=O)NCC(c2cccnc2)N2CCN(c3ccc(F)cc3)CC2)cc(OC)c1OC (stereo unspecified) -0.25%
COc1ccc(CNC(=O)CN(Cc2ccccc2)S(=O)(=O)c2ccc(Cl)cc2)cc1 -4.99%
O=C(c1ccc2c(c1)OCO2)C1CCCN(C(=O)C2CCOCC2)C1 (stereo unspecified) -3.38%
COCCCNC(NC(=O)c1ccc(Br)cc1)C(Cl)(Cl)Cl (stereo unspecified) 0.25%
NC(=O)[C@@H]1CC2(CC(c3cccc(NC(=O)[C@H]4CCC(=O)N4)c3)=NO2)CN1C(=O)c1ccc(Cl)cc1 (stereo partly specified) 11.6%
COc1ccccc1NC(=O)NCc1nc(-c2ccc(C(F)(F)F)cc2)no1 0.03%
COc1cc(OC)cc(C(=O)Nc2ccc([N+](=O)[O-])cn2)c1 1.24%
CN(C)c1ccc(C(=O)Nc2nnc(C3=COCCO3)o2)cc1 3.73%
C=CCOc1ccc(NC(=O)C2CC(=O)N(C(C)C)C2)cc1 (stereo unspecified) 27.3%
CCOc1ccc(NC(=O)C2CC(=O)N(C(C)C)C2)cc1 (stereo unspecified) 43.2%
CCOC(=O)c1c(C)n(C)c2ccc(OC(=O)c3ccc([N+](=O)[O-])cc3)cc12 -6.49%
CCCc1cc(=O)[nH]c(Nc2ccc(Cl)cc2)n1 1.52%
COc1ccc(Cc2nnc(Nc3ccc(Cl)cc3)[nH]c2=O)cc1 -7.25%
